The text below walks through data of PubChem BioAssay.

Experiment [1] is described as follows: antimalarial activity against Dd2 strain (AID 2302;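 active = growth inhibition above 50% at the single 2 µM test dose, taken to imply half-maximal potency below 2 µM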;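 also: 0% = DMSO untreated growth and 100% = chloroquine plus artemisinin killed control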). Conditions: P. falciparum Dd2 in RBCs, LDH growth readout, 72 h; at 2 µM; stronger effect = higher value.
Experiment [2] can be described thus: human hepatoma cell viability loss – ATP luminescence, cytotoxicity control for P. falciparum antimalarial project, primary screen (AID 2303;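 active = inhibition above 50%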;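 also: 0% = DMSO wells and 100% = digitonin-killed cells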). To be noted: HepG2 viability, 24-48 h, at 10 µM, stronger effect = higher value.
The target in experiment [3] is L-lactate dehydrogenase (Plasmodium falciparum (isolate CDC / Honduras)) (UniProt Q27743). Nature of the experiment: PfLDH activity inhibition – cell lysate, 3D7 strain, counter-screen for P. falciparum growth inhibition project (AID 2304; call rule not given here;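 also: 0% = vehicle and 100% = reference inhibitor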). Conditions: P. falciparum 3D7 crude extract, LDH APAD/NBT absorbance; at 2 µM; stronger effect = higher value. On the technique in general: The purpose of a counterscreen is to sort out artefacts and off-target activity.
Sequence of L-lactate dehydrogenase (Plasmodium falciparum (isolate CDC / Honduras)) (Q27743 whole entry, looked up): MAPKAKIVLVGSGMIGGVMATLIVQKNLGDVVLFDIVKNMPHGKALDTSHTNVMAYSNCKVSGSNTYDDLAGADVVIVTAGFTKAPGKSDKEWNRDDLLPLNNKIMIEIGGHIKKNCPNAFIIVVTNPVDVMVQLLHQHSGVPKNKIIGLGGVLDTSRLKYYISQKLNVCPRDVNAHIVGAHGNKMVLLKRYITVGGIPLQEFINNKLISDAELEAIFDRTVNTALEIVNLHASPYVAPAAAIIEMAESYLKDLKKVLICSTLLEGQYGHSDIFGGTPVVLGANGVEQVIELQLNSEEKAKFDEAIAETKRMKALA

The nature of experiment [4]: inhibition of 3D7 malaria parasite growth – strain 3D7 (AID 2306; call rule not given here;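 also: 0% = DMSO wells and 100% = chloroquine plus artemisinin control wells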). To be noted: P. falciparum 3D7 erythrocytic growth, LDH absorbance, 72 h; at 2 µM; stronger effect = higher value.
Experiment [5] can be described thus: compounds altering circadian rhythm period length – cell-based, LOPAC library, luminescence reporter (AID 2774; call rule not given here;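 also: values are relative to mean of DMSO wells on each plate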). To be noted: circadian reporter cells, at 7 µM, actives lie on both sides.
Experiment [6] can be described thus: galactose survival enhancers in mitochondrial complex I cybrids – cell-based, galactose medium, ATP luminescence, primary screen (AID 1645843;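 active = z-score of at least 1.8 in each of two replicates, scored against plate mean and spread of sample wells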;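 also: positive z means more ATP and so rescue of galactose-driven cybrid death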). To be noted: complex I mutant cybrid cells, 72 h, stronger effect = higher value.
Experiment [7] in a line: growth inhibition, single agent or in combination, cell-based, chromothripsis tumors, cisplatin or BGB combos (AID 1671449).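 Also: cells exposed for 96 hours; 0% = vehicle DMSO and 100% = killing by high DMSO.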 Conditions: LFS_MB_P medulloblastoma cells.
A short description of experiment [8]: growth inhibition, single agent and combos, cell-based, chromothripsis tumors, cisplatin or BGB combos (AID 1671450).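 Also: cells exposed to compound for four days; 0% = vehicle DMSO and 100% = cell killing by high DMSO.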 Conditions: HDN33 neuroblastoma cells, stronger effect = higher value.
Experiment [9] in a line: growth inhibition, single agents and combos, ICB984, cell-based, cisplatin or BGB combos, synergistic combos for chromothripsis tumors (AID 1671451; call rule not given here;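 also: cells exposed for 96 hours before readout; 0% = vehicle DMSO and 100% = killing by high DMSO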). To be noted: ICB984 medulloblastoma cells, drug combinations, stronger effect = higher value.
Experiment [10] can be described thus: growth inhibition, single agents and combos, LFS_MB_1R, cell-based, cisplatin or BGB combos, synergistic combos for chromothripsis tumors (AID 1671452).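 Also: cells exposed for 96 hours before readout.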 To be noted: LFS_MB_1R medulloblastoma cells, stronger effect = higher value.
Experiment [11] is described as follows: growth inhibition, single agents and combos, HTB85, cell-based, BGB or cisplatin IC20 combos, synergistic combos for chromothripsis tumors (AID 1671453).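 Also: cells exposed for 96 hours before readout; 0% = vehicle DMSO and 100% = high DMSO killing control.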 Conditions: HTB85 osteosarcoma cells, drug combinations, stronger effect = higher value.
The nature of experiment [12]: growth inhibition, single agents and combos, CRL2098, cell-based, BGB or cisplatin IC20 combos, synergistic combos for chromothripsis tumors (AID 1671454).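 Also: cells exposed for 96 h before readout; 0% = vehicle DMSO and 100% = killing by high DMSO.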 Conditions: CRL2098 osteosarcoma cells, drug combinations, stronger effect = higher value.
The nature of experiment [13]: growth inhibition, single agents and combos, HD-MB03, cell-based, BGB or cisplatin IC20 combos, synergistic combos for chromothripsis tumors (AID 1671455; in the data active = inhibition above about 83%;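 also: 0% = vehicle DMSO and 100% = high DMSO as cytotoxic control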). To be noted: HD-MB03 medulloblastoma cells, stronger effect = higher value.
A short description of experiment [14]: growth inhibition, single agents and combos, UWB1.289, cell-based, BGB or cisplatin combos, synergistic combos for chromothripsis tumors (AID 1671456).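 Also: cells exposed to compound for four days; 0% = vehicle DMSO and 100% = killing by high DMSO.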 Conditions: UWB1.289 ovarian carcinoma cells, stronger effect = higher value.
Experiment [15] in a line: growth inhibition, single agents and combos, LFS_MB_2R, cell-based, cisplatin combos, synergistic combos for chromothripsis tumors (AID 1671457).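 Also: cells exposed to compound for four days before readout.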 Conditions: LFS_MB_2R medulloblastoma cells, stronger effect = higher value.
Experiment [16] is described as follows: growth inhibition, MDA-MB-436, cell-based, BGB or cisplatin combos, synergistic combos for chromothripsis tumors (AID 1671458; call rule not given here;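 also: cells exposed for 96 hours; 0% = vehicle DMSO and 100% = killing by high DMSO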). To be noted: MDA-MB-436 breast carcinoma growth inhibition, drug combinations, stronger effect = higher value.
A short description of experiment [17]: UWB1.289_BRCA1 ovarian cancer growth, cell-based, BGB or cisplatin combinations (AID 1671459). Conditions: UWB1.289 BRCA1 ovarian carcinoma, drug combinations, stronger effect = higher value.
Experiment [18] is described as follows: drug combination toxicity in non-malignant astrocytes – cell-based, BGB or cisplatin IC20 combos, cytotoxicity control for chromothriptic childhood tumor combination screen (AID 1671460).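 Also: cells exposed to compounds for 96 hours before viability readout; 0% = vehicle and 100% = killing control.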 To be noted: Human astrocytes, viability inhibition, drug combinations, at 0.5 µM, stronger effect = higher value.
The nature of experiment [19]: BT084 cell growth, single and combined drugs, ICGC_MB145, cisplatin and BGB IC40 combos (AID 1671461).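 Also: cells exposed to drugs for 96 hours; 0% = vehicle DMSO and 100% = high DMSO full killing control.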 To be noted: BT084 medulloblastoma cells, drug combinations, stronger effect = higher value.
Experiment [20] is described as follows: RCMB18 cell growth, single agent and combined, cisplatin and BGB IC40 combos (AID 1671462).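 Also: cells exposed to compound for four days.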 Conditions: RCMB18 medulloblastoma cells, stronger effect = higher value.
Experiment [21] can be described thus: CRL1545 cell growth, single agent and combined, cisplatin and BGB IC20 combos (AID 1671464).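 Also: cells exposed to compound for 96 hours before readout; 0% = vehicle DMSO and 100% = high DMSO killing control.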 To be noted: CRL1545 osteosarcoma cells, stronger effect = higher value.
[22] abbreviates: measured here: combination with BGB IC40, at 0.05 µM.
[23] abbreviates: measured here: with BGB IC20 combination, at 0.5 µM.
The mark [24] stands for this setting: measured here: with cisplatin IC20 combination, at 0.5 µM.
[25] abbreviates: measured here: combination with cisplatin, at 0.5 µM.
Setting [26] is: measured here: combination with cisplatin, at 5 µM.

Several values for one entry are separate records, joined by “and”; a condition that tells them apart may be missing. Equal entries are not always repeated. Activity calls are given as the source filed them. Rule as the data show it, unless noted: active = inhibition above about 80%; inactive = the rest.

With `Cc1ccc(C[C@H](C)NC[C@H](O)c2cccc(C(F)(F)F)c2)cc1`, the growth inhibition in [1] is 54% (active); in experiment [4], 100% (active). Further, the inhibition (in general, the change of the read-out against control, counted positive when it falls) is 5% (inactive) in experiment [2] and -1% (inactive) in [3].

Regarding `COc1cc(C[C@@H](C)N)c(OC)cc1I`, the period change in experiment [5] was -0.225 h (inactive).

For `CC(CCCC(C)(C)O)CCNC(C)Cc1ccsc1` (stereo unspecified), the z-score in experiment [6] is -0.475 (inactive).

Consider `CC(CCCC(C)(C)O)NC(C)Cc1ccccc1F` (stereo unspecified), for which the z-score in experiment [6] is -0.515 (inactive).

`C[C@]12CC[C@H](OS(=O)(=O)O)CC1=CC[C@@H]1[C@@H]2CC[C@]2(C)C(=O)CC[C@@H]12`: the period change in experiment [5] was -0.035 h (inactive).

As for `COc1cc([C@@H]2c3cc4c(cc3[C@H](O)[C@H]3COC(=O)[C@H]23)OCO4)cc(OC)c1O`, the inhibition is -9.98% (inactive) and 8.43% (inactive) in [7] (at 0.5 µM, stronger effect = higher value); -2.59% and -6.87% in experiment [7] (measured here: combination with BGB IC20, at 0.005 µM); 7.46% and -20.3% in [7] (measured here: combination with BGB IC40, at 0.005 µM); 35.2% and -17% in experiment [7] (setting [22]); -26% and 12.8% in [7] (measured here: combination with cisplatin, at 0.5 µM, stronger effect = higher value); 48% and 29.7% in experiment [7] (measured here: combination with cisplatin, at 5 µM, stronger effect = higher value). Also, the inhibition in experiment [8] (BGB combo, at 5 µM) was 64.5% and 57.8%; in experiment [8] (at 0.5 µM), 76% (inactive) and 68.9% (inactive); in experiment [8] (cisplatin combo, at 5 µM), 60.1% and 62.6%; in experiment [8] (setting [23]), 66.9% and 60.4%; in experiment [8] (setting [24]), 69% and 58.6%; in experiment [8] (single agent, at 5 µM), 77.6% and 81.6%. Besides, the inhibition is 12.7% and -7.66% in experiment [9] (BGB IC20 combo, at 0.005 µM); 1.81% and -7.75% in [9] (BGB IC40 combo, at 0.005 µM); 4.84% and 20.6% in [9] (BGB IC40 combo, at 0.05 µM); -16.8% (inactive) and -20% (inactive) in experiment [9] (at 0.5 µM); 1.07% and 20.6% in [9] (cisplatin combo, at 0.05 µM); -39.6% and -30.5% in [9] (cisplatin combo, at 0.5 µM). Besides, the inhibition in experiment [9] (cisplatin combo, at 5 µM) was -37.8% and -5.3%; in experiment [9] (measured here: 5 uM single agent, at 5 µM), 0.691% and -3.02%; in [10] (at 0.5 µM) it was 4.95% (inactive) and 4.02% (inactive); in [10] (setting [22]), -9.68% and 4.85%; in experiment [10] (setting [25]) it was -26.6% and 18%; in experiment [10] (setting [26]) it was 44.6% and 52.8%. Also, the inhibition in [11] (at 0.5 µM) is 70% (inactive) and 60.4% (inactive); in experiment [11] (measured here: with BGB IC20, at 0.5 µM), 56.9% and 41.3%; in experiment [11] (measured here: with BGB IC20, at 5 µM), 58.2% and 51.8%; in experiment [11] (measured here: with cisplatin IC20, at 0.5 µM), 60.9% and 54%; in experiment [11] (measured here: with cisplatin IC20, at 5 µM) it was 70.5% and 80%; in experiment [11] (single agent, at 5 µM), 87% and 84.5%. Moreover, the inhibition in experiment [12] (at 0.5 µM) is 57.9% (inactive) and 29.8% (inactive); in experiment [12] (measured here: combination with BGB at IC20, at 0.5 µM) it was 50.3% and 29.8%; in [12] (measured here: combination with cisplatin at IC20, at 0.5 µM), 57.2% and 5.54%; in experiment [13] (at 0.5 µM) it was 71.7% (inactive) and 69.2% (inactive); in experiment [13] (measured here: combo with BGB at IC20, at 0.5 µM) it was 61.9% and 65.3%; in experiment [13] (measured here: combo with cisplatin at IC20, at 0.5 µM), 71.7% and 65.8%. Moreover, the inhibition in experiment [14] (at 0.5 µM) is 44% (inactive) and 35.9% (inactive); in experiment [14] (measured here: inhibition with BGB combination, at 0.05 µM), -0.844% and 8.28%; in [14] (measured here: inhibition with cisplatin combination, at 0.05 µM), 0.424% and -0.759%; in [15] (at 0.5 µM) it was 13.5% (inactive) and -0.16% (inactive); in [15] (setting [25]), 23.7% and 7.38%; in experiment [15] (setting [26]), 37.2% and 35.6%. The inhibition in experiment [16] (at 0.5 µM) was 56.1% (inactive) and 45.1% (inactive); in [16] (measured here: BGB combination, at 0.5 µM), 36% and 23.1%; in [16] (measured here: BGB combination, at 5 µM), 45.8% and 43.9%; in [16] (measured here: cisplatin combination, at 0.5 µM), 63.1% and 44.6%; in experiment [16] (measured here: cisplatin combination, at 5 µM) it was 70.8% and 69%; in experiment [17] (BGB combination, concentration series, at 5 µM) it was 55.3% and 54.8%. Besides, the inhibition in experiment [17] (at 0.5 µM) is 51.6% (inactive) and 46.7% (inactive); in experiment [17] (cisplatin combination, concentration series, at 5 µM) it was 64.1% and 63.1%; in experiment [18] it was 69.7% (inactive) and 62.4% (inactive); in experiment [18] (measured here: combo with BGB IC20) it was 66.6% and 57.1%; in [18] (measured here: combo with cisplatin IC20), 62.5% and 52.4%; in [19] (at 0.5 µM), 23.1% (inactive) and 7.97% (inactive). The inhibition in experiment [19] (cisplatin combination, at 0.5 µM) was -0.605% and 4.61%; in experiment [19] (cisplatin combination, at 5 µM), 43.4% and 22.5%; in [19] (measured here: BGB IC40 combination 0.05 uM, at 0.05 µM), 7.15% and -9.48%; in experiment [19] (single agent, at 5 µM), 73.2% and 24.9%; in [20] (at 0.5 µM), 6.51% (inactive) and -0.09% (inactive); in [20] (cisplatin combo, at 5 µM), 39.6% and 46.7%. The inhibition in experiment [20] (measured here: BGB IC40 combination, at 0.05 µM) was -8.85% and -7.39%; in [20] (setting [25]), 22% and 15.3%; in experiment [20] (single agent, at 5 µM), 43.2% and -3.33%; in [21] (at 0.5 µM) it was 56.5% (inactive) and 47% (inactive); in [21] (setting [23]), 55% and 43.8%; in [21] (setting [24]), 57.3% and 48.6%. Moreover, the inhibition in [21] (single agent, at 0.05 µM) is -5.66% and 32.2%; in [21] (single agent, at 5 µM) it was 83% and 76.2%.
